# “And” between values parts separate entries of the source, which are not always exact repeats. Equal entries are not always repeated. Where two headings read alike, the source gives them in different places.
# Key:
# Conditions in all cases: concentration: 1 μM, replicates: in singlicate, n = 1
# RIPK5 = system: RIPK5
# ROCK1 = system: ROCK1
# ROCK2 = system: ROCK2
# ROS1 = system: ROS1
# [1] = system: RPS6KA4(Kin.Dom.1-N-terminal)
# [2] = system: RPS6KA4(Kin.Dom.2-C-terminal)
# [3] = system: RPS6KA5(Kin.Dom.1-N-terminal)
# [4] = system: RPS6KA5(Kin.Dom.2-C-terminal)
# [5] = system: T1, RSK1(Kin.Dom.1-N-terminal)
# T1 construct: gene RPS6KA1
# [6] = system: T2, RSK1(Kin.Dom.2-C-terminal)
# T2 construct: gene RPS6KA1
# [7] = system: T3, RSK2(Kin.Dom.1-N-terminal)
# T3 construct: gene RPS6KA3
# [8] = system: T4, RSK2(Kin.Dom.2-C-terminal)
# T4 construct: gene RPS6KA3
# [9] = system: T5, RSK3(Kin.Dom.1-N-terminal)
# T5 construct: gene RPS6KA2
# [10] = system: T6, RSK3(Kin.Dom.2-C-terminal)
# T6 construct: gene RPS6KA2
# [11] = system: T7, RSK4(Kin.Dom.1-N-terminal)
# T7 construct: gene RPS6KA6
# [12] = system: T8, RSK4(Kin.Dom.2-C-terminal)
# T8 construct: gene RPS6KA6
# S6K1 = system: S6K1
# SBK1 = system: SBK1
# SGK2 = system: SGK2
# SGK3 = system: SGK3
# 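Further: KINOMEscan kinase panel screen.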
smiles,measurement,setting,value
CC(C)(CN)c1nc(-c2ccc(Cl)c(O)c2)c(-c2ccncc2)[nH]1.O=C(O)C(F)(F)F [SB-477794],%Inh,RIPK5,0%
same,%Inh,ROCK1; 1 µM,28% and 43%
same,%Inh,ROCK2; 1 µM,49% and 40%
same,%Inh,ROS1; 1 µM,15% and 53%
same,%Inh,[1]; 1 µM,0% and 23%
same,%Inh,[2],0%
same,%Inh,[3]; 1 µM,5% and 0%
same,%Inh,[4]; 1 µM,7% and 36%
same,%Inh,[5]; 1 µM,16% and 15%
same,%Inh,[6],35%
same,%Inh,[7]; 1 µM,0% and 11%
same,%Inh,[8]; 1 µM,36% and 27%
same,%Inh,[9]; 1 µM,6% and 2%
same,%Inh,[10]; 1 µM,0% and 2%
same,%Inh,[11],0%
same,%Inh,[12]; 1 µM,90.6% and 89%
same,%Inh,S6K1; 1 µM,43% and 37%
same,%Inh,SBK1; 1 µM,5% and 6%
same,%Inh,SGK2; 1 µM,2% and 0%
same,%Inh,SGK3; 1 µM,0% and 7%
[2H]C([2H])(c1cccc(C(F)(F)F)c1C)n1ccn2c(=O)nc(N3CCOCC3)cc12 [GSK2336394],%Inh,RIPK5,0%
same,%Inh,ROCK1,8%
same,%Inh,ROCK2,0%
same,%Inh,ROS1,22%
same,%Inh,[1],17%
same,%Inh,[2],0%
same,%Inh,[3],2%
same,%Inh,[4],0%
same,%Inh,[5],5%
same,%Inh,[6],0%
same,%Inh,[7],0%
same,%Inh,[8],18%
same,%Inh,[9],9%
same,%Inh,[10],0%
same,%Inh,[11],0%
same,%Inh,[12],21%
same,%Inh,S6K1,12%
same,%Inh,SBK1,24%
same,%Inh,SGK2,1%
same,%Inh,SGK3,0%
NS(=O)(=O)CCc1cccc(Nc2nccc(-c3c(-c4cccc(NC(=O)c5c(F)cccc5F)c4)nn4ccccc34)n2)c1 [GSK336735],%Inh,RIPK5,10%
same,%Inh,ROCK1,24%
same,%Inh,ROCK2,0%
same,%Inh,ROS1,79%
same,%Inh,[1],53%
same,%Inh,[2],0%
same,%Inh,[3],63%
same,%Inh,[4],6%
same,%Inh,[5],100%
same,%Inh,[6],0%
same,%Inh,[7],15%
same,%Inh,[8],0%
same,%Inh,[9],45%
same,%Inh,[10],0%
same,%Inh,[11],0%
same,%Inh,[12],2%
same,%Inh,S6K1,20%
same,%Inh,SBK1,27%
same,%Inh,SGK2,0%
same,%Inh,SGK3,3%
CNc1ncnc2[nH]ncc12 [SKF-18355],%Inh,RIPK5,8%
same,%Inh,ROCK1,91.5%
same,%Inh,ROCK2,84%
same,%Inh,ROS1,0%
same,%Inh,[1],23%
same,%Inh,[2],0%
same,%Inh,[3],0%
same,%Inh,[4],17%
same,%Inh,[5],0%
same,%Inh,[6],15%
same,%Inh,[7],46%
same,%Inh,[8],0%
same,%Inh,[9],5%
same,%Inh,[10],22%
same,%Inh,[11],16%
same,%Inh,[12],0%
same,%Inh,S6K1,24%
same,%Inh,SBK1,0%
same,%Inh,SGK2,0%
same,%Inh,SGK3,0%
COC(=O)Nc1nc2cc(Oc3ccc(NC(=O)Nc4cc(F)ccc4F)cc3)ccc2[nH]1.Cl [GW701424],%Inh,RIPK5,0%
same,%Inh,ROCK1,52%
same,%Inh,ROCK2,67%
same,%Inh,ROS1,0%
same,%Inh,[1],0%
same,%Inh,[2],0%
same,%Inh,[3],24%
same,%Inh,[4],43%
same,%Inh,[5],0%
same,%Inh,[6],0%
same,%Inh,[7],5%
same,%Inh,[8],1%
same,%Inh,[9],8%
same,%Inh,[10],13%
same,%Inh,[11],0%
same,%Inh,[12],18%
same,%Inh,S6K1,2%
same,%Inh,SBK1,6%
same,%Inh,SGK2,0%
same,%Inh,SGK3,12%
COc1ccc(COc2cc(-n3cnc4ccccc43)sc2C(N)=O)cc1 [GSK1024304],%Inh,RIPK5,0%
same,%Inh,ROCK1,9%
same,%Inh,ROCK2,20%
same,%Inh,ROS1,0%
same,%Inh,[1],0%
same,%Inh,[2],0%
same,%Inh,[3],3%
same,%Inh,[4],13%
same,%Inh,[5],6%
same,%Inh,[6],0%
same,%Inh,[7],18%
same,%Inh,[8],16%
same,%Inh,[9],17%
same,%Inh,[10],5%
same,%Inh,[11],2%
same,%Inh,[12],23%
same,%Inh,S6K1,0%
same,%Inh,SBK1,0%
same,%Inh,SGK2,10%
same,%Inh,SGK3,1%
O=c1cc(N2CCOCC2)nc2n(Cc3cccc(F)c3)ccn12 [GSK2297430],%Inh,RIPK5,0%
same,%Inh,ROCK1,0%
same,%Inh,ROCK2,27%
same,%Inh,ROS1,24%
same,%Inh,[1],19%
same,%Inh,[2],0%
same,%Inh,[3],26%
same,%Inh,[4],0%
same,%Inh,[5],0%
same,%Inh,[6],0%
same,%Inh,[7],0%
same,%Inh,[8],0%
same,%Inh,[9],14%
same,%Inh,[10],0%
same,%Inh,[11],0%
same,%Inh,[12],6%
same,%Inh,S6K1,0%
same,%Inh,SBK1,6%
same,%Inh,SGK2,0%
same,%Inh,SGK3,0%
CCn1cnc2c(N)ncnc21 [GW345098],%Inh,RIPK5,38%
same,%Inh,ROCK1,12%
same,%Inh,ROCK2,22%
same,%Inh,ROS1,0%
same,%Inh,[1],5%
same,%Inh,[2],25%
same,%Inh,[3],0%
same,%Inh,[4],0%
same,%Inh,[5],7%
same,%Inh,[6],11%
same,%Inh,[7],0%
same,%Inh,[8],14%
same,%Inh,[9],0%
same,%Inh,[10],24%
same,%Inh,[11],0%
same,%Inh,[12],26%
same,%Inh,S6K1,17%
same,%Inh,SBK1,0%
same,%Inh,SGK2,22%
same,%Inh,SGK3,0%
CC(C)Oc1ccc2c(-c3ccnc(Nc4ccc(N5CCN(C)CC5)cc4)n3)cnn2n1 [GW696155],%Inh,RIPK5,77%
same,%Inh,ROCK1,98.8%
same,%Inh,ROCK2,99.7%
same,%Inh,ROS1,51%
same,%Inh,[1],0%
same,%Inh,[2],99.8%
same,%Inh,[3],0%
same,%Inh,[4],98.9%
same,%Inh,[5],34%
same,%Inh,[6],90%
same,%Inh,[7],44%
same,%Inh,[8],28%
same,%Inh,[9],7%
same,%Inh,[10],77%
same,%Inh,[11],0%
same,%Inh,[12],95.1%
same,%Inh,S6K1,44%
same,%Inh,SBK1,88%
same,%Inh,SGK2,52%
same,%Inh,SGK3,58%
NCC(NC(=O)c1cc(-c2cn[nH]c2)c(-c2ccnc3[nH]ccc23)s1)c1ccccc1.O=C(O)C(F)(F)F.O=C(O)C(F)(F)F (centres unmarked) [GSK1325775],%Inh,RIPK5,16%
same,%Inh,ROCK1,100%
same,%Inh,ROCK2,99.9%
same,%Inh,ROS1,0%
same,%Inh,[1],47%
same,%Inh,[2],43%
same,%Inh,[3],13%
same,%Inh,[4],60%
same,%Inh,[5],24%
same,%Inh,[6],5%
same,%Inh,[7],35%
same,%Inh,[8],6%
same,%Inh,[9],7%
same,%Inh,[10],0%
same,%Inh,[11],21%
same,%Inh,[12],8%
same,%Inh,S6K1,53%
same,%Inh,SBK1,84%
same,%Inh,SGK2,79%
same,%Inh,SGK3,81%
CC(C)(C)n1cnc2c(N)ncnc21 [SKF-97359],%Inh,RIPK5,0%
same,%Inh,ROCK1,52%
same,%Inh,ROCK2,33%
same,%Inh,ROS1,64%
same,%Inh,[1],10%
same,%Inh,[2],0%
same,%Inh,[3],0%
same,%Inh,[4],0%
same,%Inh,[5],0%
same,%Inh,[6],80%
same,%Inh,[7],0%
same,%Inh,[8],18%
same,%Inh,[9],2%
same,%Inh,[10],18%
same,%Inh,[11],0%
same,%Inh,[12],46%
same,%Inh,S6K1,5%
same,%Inh,SBK1,0%
same,%Inh,SGK2,0%
same,%Inh,SGK3,0%
NCCNS(=O)(=O)c1ccc(-c2ccnc3[nH]ccc23)cc1 [GSK977617],%Inh,RIPK5; 1 µM,3% and 0%
same,%Inh,ROCK2,99.8%
same,%Inh,ROS1; 1 µM,65% and 43%
same,%Inh,[1]; 1 µM,48% and 33%
same,%Inh,[2]; 1 µM,99.2% and 98.5%
same,%Inh,[3]; 1 µM,47% and 33%
same,%Inh,[4]; 1 µM,97.6% and 94.8%
same,%Inh,[5]; 1 µM,62% and 27%
same,%Inh,[6]; 1 µM,63% and 41%
same,%Inh,[7]; 1 µM,79% and 60%
same,%Inh,[8],0%
same,%Inh,[9]; 1 µM,40% and 14%
same,%Inh,[10]; 1 µM,29% and 22%
same,%Inh,[11]; 1 µM,54% and 23%
same,%Inh,[12]; 1 µM,48% and 37%
same,%Inh,S6K1; 1 µM,71% and 73%
same,%Inh,SBK1; 1 µM,79% and 57%
same,%Inh,SGK2; 1 µM,24% and 4%
same,%Inh,SGK3; 1 µM,57% and 44%
NS(=O)(=O)c1cccc(-c2ccc3ncc(N4CCOCC4)nc3c2)c1 [GSK1535721],%Inh,RIPK5,8%
same,%Inh,ROCK1,0%
same,%Inh,ROCK2,0%
same,%Inh,ROS1,2%
same,%Inh,[1],4%
same,%Inh,[2],0%
same,%Inh,[3],8%
same,%Inh,[4],13%
same,%Inh,[5],0%
same,%Inh,[6],6%
same,%Inh,[7],15%
same,%Inh,[8],7%
same,%Inh,[9],0%
same,%Inh,[10],0%
same,%Inh,[11],0%
same,%Inh,[12],0%
same,%Inh,S6K1,10%
same,%Inh,SBK1,0%
same,%Inh,SGK2,0%
same,%Inh,SGK3,9%
COc1ccc(Nc2nccc(N3CCC(NC(=O)Nc4cc(C)ccc4C)C3)n2)cc1 (centres unmarked) [GSK1379741],%Inh,RIPK5,0%
same,%Inh,ROCK1,14%
same,%Inh,ROCK2,0%
same,%Inh,ROS1,0%
same,%Inh,[1],0%
same,%Inh,[2],0%
same,%Inh,[3],8%
same,%Inh,[4],19%
same,%Inh,[5],6%
same,%Inh,[6],0%
same,%Inh,[7],0%
same,%Inh,[8],0%
same,%Inh,[9],18%
same,%Inh,[10],0%
same,%Inh,[11],0%
same,%Inh,[12],0%
same,%Inh,S6K1,11%
same,%Inh,SBK1,0%
same,%Inh,SGK2,0%
same,%Inh,SGK3,0%
Cl.Cl.Cl.Fc1ccc(-c2ncn(C3CCNCC3)c2-c2ccnc(Nc3ccccc3)n2)cc1 [SB-238039],%Inh,RIPK5; 1 µM,82% and 61%
same,%Inh,ROCK1; 1 µM,27% and 0%
same,%Inh,ROCK2; 1 µM,32% and 9%
same,%Inh,ROS1,0%
same,%Inh,[1]; 1 µM,16% and 4%
same,%Inh,[2]; 1 µM,0% and 4%
same,%Inh,[3]; 1 µM,36% and 11%
same,%Inh,[4]; 1 µM,23% and 0%
same,%Inh,[5],0%
same,%Inh,[6]; 1 µM,64% and 35%
same,%Inh,[7]; 1 µM,41% and 35%
same,%Inh,[8]; 1 µM,16% and 0%
same,%Inh,[9]; 1 µM,0% and 15%
same,%Inh,[10]; 1 µM,18% and 32%
same,%Inh,[11]; 1 µM,19% and 0%
same,%Inh,[12]; 1 µM,88% and 80%
same,%Inh,S6K1; 1 µM,5% and 0%
same,%Inh,SBK1; 1 µM,36% and 0%
same,%Inh,SGK2,2%
same,%Inh,SGK3; 1 µM,8% and 12%

# Reference: article PMC5540273 (PLoS ONE, 2017)
